{"source": "ChEMBL document CHEMBL3988442", "about": "“University of Dundee, Small-Polar-MMV Screening Library” (2021)", "note": "In all, about 48,000 compounds went through this assay and about 13,000 (27%) showed an effect of 50% or more. The list shows a part of the results.", "data": [{"test_system": "Wolbachia pipientis", "experiment": "Anti-Wolbachia Cell-Based Screen", "type": "functional", "set-up": "scale not given: in the data most compounds retested in dose-response had high values", "conditions": "5 µM", "units": {"Percent Effect": "%"}, "values": [{"smiles": "O=C(NC1CC1)C1CCN(c2cccc(C(F)(F)F)n2)CC1", "Percent Effect": -5.657}, {"smiles": "CC(=O)N1CCc2cc(C(=O)O)c(-c3ccsc3)nc2CC1.O=C(O)C(F)(F)F", "Percent Effect": -2.009}, {"smiles": "CN(Cc1ccco1)C1CCC12CCN(C(=O)c1ccco1)CC2.O=C(O)C(F)(F)F", "note": "(configuration not stated)", "Percent Effect": -7.154}, {"smiles": "Cc1cc(F)ccc1-n1cc(O)c(C(=O)NCC[S+](C)[O-])n1", "note": "(configuration not stated)", "Percent Effect": 102.5}, {"smiles": "Cc1nc(C)c(C(C)NC(=O)NCCNc2cccc(F)c2C#N)s1", "note": "(configuration not stated)", "Percent Effect": -3.673}, {"smiles": "CC(C)OCCS(=O)(=O)c1nccn1-c1cccc(F)c1", "Percent Effect": -15.74}, {"smiles": "CCOc1ccccc1CCNC(=O)NCC(O)c1cccs1", "note": "(configuration not stated)", "Percent Effect": -11.69}, {"smiles": "COc1ncc(C2(O)CCN(Cc3cc(F)ccc3F)CC2)c(OC)n1.Cl", "Percent Effect": 106.6}, {"smiles": "COCC(c1ccccn1)N(C)C(=O)c1cc(-c2cccn2C)n[nH]1", "note": "(configuration not stated)", "Percent Effect": -5.051}, {"smiles": "COCCN(Cc1coc(-c2cccc(Cl)c2)n1)C1CC1", "Percent Effect": 9.963}, {"smiles": "COCCNC(=O)c1cc(S(=O)(=O)N2CCCC2)cs1", "Percent Effect": 6.896}, {"smiles": "CN1CCOC(C(=O)Nc2nc(-c3ccc(Cl)cc3)n[nH]2)C1", "note": "(configuration not stated)", "Percent Effect": -7.364}, {"smiles": "Cn1ccnc1-c1cnn(CC(=O)Nc2ccnn2C)c1", "Percent Effect": -5.253}, {"smiles": "O=c1[nH]nc(CCCN2CCOCC2)n1Cc1cccc(F)c1", "Percent Effect": 102.2}, {"smiles": "CCN(CC)C(CNCc1cc(F)cc(F)c1)c1ccco1", "note": "(configuration not stated)", "Percent Effect": 4.253}, {"smiles": "O=C(c1cnc(NCCC2CCCO2)c(Cl)c1)N1CCCCC1", "note": "(configuration not stated)", "Percent Effect": -6.452}, {"smiles": "CC(C)n1cc(C(=O)NCCc2cn3ccsc3n2)cn1", "Percent Effect": -2.025}, {"smiles": "Cc1ccoc1-c1nnc(CN2CCCC(Cn3cncn3)C2)o1", "note": "(configuration not stated)", "Percent Effect": -5.411}, {"smiles": "CC1CCN(C)c2ccccc2N1C(=O)c1ccc(=O)n(C)n1", "note": "(configuration not stated)", "Percent Effect": -12.65}, {"smiles": "CN1CCCC(CCC(=O)N2CCc3onc(C(=O)N(C)C)c3C2)C1", "note": "(configuration not stated)", "Percent Effect": 14.32}, {"smiles": "CCc1csc(C2CCCN(C(=O)c3ccncc3)C2)n1", "note": "(configuration not stated)", "Percent Effect": 12.22}, {"smiles": "O=S(=O)(NCCNc1cc(-n2cccn2)ncn1)c1cccs1", "Percent Effect": 12.03}, {"smiles": "CC(NC(=O)OC(C)(C)C)c1nnc(S(=O)(=O)Cc2ccccc2Cl)o1", "note": "(configuration not stated)", "Percent Effect": 135.1}, {"smiles": "CCN1CCCCC1C(=O)N1CCc2onc(-c3ccc(Cl)cc3)c2C1", "note": "(configuration not stated)", "Percent Effect": 6.805}, {"smiles": "O=C(O)CNC(=O)Cc1csc(-c2ccccc2F)n1", "Percent Effect": 127.8}, {"smiles": "O=C(c1cc(C2CC2)no1)N1C[C@H]2CC[C@@H]1CN(Cc1ccccn1)C2", "Percent Effect": -3.322}, {"smiles": "CC(Cn1cccn1)NCCS(=O)(=O)c1ccc(Cl)cc1", "note": "(configuration not stated)", "Percent Effect": 2.973}, {"smiles": "CN(c1ccc(C(=O)NCCCN2CCOCC2)c(Cl)c1)S(C)(=O)=O", "Percent Effect": -4.637}, {"smiles": "COc1ccccc1-c1nc(C(=O)N2CCOCC2)n2ccncc12", "Percent Effect": 98.47}, {"smiles": "CCc1nsc(N2CCCN(C(=O)c3ccc(CC)o3)CC2)n1", "Percent Effect": 0.3515}, {"smiles": "O=C(Nc1cnn(CCN2CCOCC2)c1)c1ccccn1", "Percent Effect": -4.684}, {"smiles": "CCOC(=O)C(C)Nc1cccc(COCc2ccco2)c1", "note": "(configuration not stated)", "Percent Effect": 114.3}, {"smiles": "Cc1cnn(CCCNC2Cc3ccccc3C2)c1", "Percent Effect": 8.956}, {"smiles": "CN1CC(=O)N(C2CCNCC2)Cc2c(NCC(C)(C)C)ncnc21", "Percent Effect": 106.7}, {"smiles": "COc1cccc(S(=O)(=O)CCN2CCN(CC(F)F)CC2)c1", "Percent Effect": 1.442}, {"smiles": "CC(C)Cc1ccc(S(=O)(=O)NCCCN2CCNC(=O)C2)cc1", "Percent Effect": 7.437}, {"smiles": "Cc1ccccc1-c1cc(NC(=O)NC2CCC(O)CC2)n(CCO)n1", "note": "(configuration not stated)", "Percent Effect": -35.4}, {"smiles": "Cc1ccc(C(=O)N(C)CC(=O)NCC(F)(F)F)cn1", "Percent Effect": 99.88}, {"smiles": "COCCN1CCN(C(C)C(=O)Nc2ccnn2C(C)C)CC1", "note": "(configuration not stated)", "Percent Effect": -8.101}, {"smiles": "O=C(Cn1c(=O)oc2ccccc21)N1Cc2cncnc2C1", "Percent Effect": -8.946}, {"smiles": "Cc1noc(C)c1CCCNC(=O)C1CCN(C(C)C)CC1", "Percent Effect": 1.059}, {"smiles": "O=C(Nc1ccc2c(c1)OCO2)N1CCCC1c1ccco1", "note": "(configuration not stated)", "Percent Effect": -0.7591}, {"smiles": "CN(C)C(=O)N1CCN(C)c2ncccc2C1", "Percent Effect": 5.475}, {"smiles": "CC(C(=O)Nc1ccc(N2CCCC2)nc1)n1cncn1", "note": "(configuration not stated)", "Percent Effect": -0.2792}, {"smiles": "CCc1nccn1C1CCCN(C(=O)c2cc3nc(C)ccc3o2)C1", "note": "(configuration not stated)", "Percent Effect": -10.67}, {"smiles": "CN1CCN([C@@H]2CCN(Cc3cccc(-n4cccn4)c3)C[C@H]2O)CC1", "Percent Effect": -7.292}, {"smiles": "CC1=CC(C)(C)N(CN2C(=O)c3ccccc3C2=O)c2ccccc21", "Percent Effect": -12.76}, {"smiles": "NC(=O)NC(=O)CCSc1ccccc1Cl", "Percent Effect": -10.1}, {"smiles": "Cn1c(C(F)(F)F)nn(CCNC(=O)Nc2ccccc2Cl)c1=O", "Percent Effect": -9.892}, {"smiles": "c1cc(CCN2CCCC2CN2CCCCC2)ccn1", "note": "(configuration not stated)", "Percent Effect": 39.01}, {"smiles": "CCSc1nsc(NC(=O)COc2ccc3c(c2)OCO3)n1", "Percent Effect": 106.2}, {"smiles": "COc1cc(-c2nccn2C(C)CCn2cccn2)cc2c1OCO2", "note": "(configuration not stated)", "Percent Effect": -13.68}, {"smiles": "CNC(=O)c1ccc(C(=O)N2CCCC(n3cc(C)cn3)C2)cn1", "note": "(configuration not stated)", "Percent Effect": -2.2}, {"smiles": "CSc1nccn1-c1cccc(C(=O)NCCCN2CCOCC2)c1", "Percent Effect": 1.615}, {"smiles": "Cc1cnn(C2CCCN(C(=O)CCCOc3cccc(F)c3)C2)c1", "note": "(configuration not stated)", "Percent Effect": 4.981}, {"smiles": "COCCN(Cc1ccccn1)C(=O)C1CCCCCN1C", "note": "(configuration not stated)", "Percent Effect": -8.345}, {"smiles": "O=C(NC[C@H]1OC[C@@H](NCc2ccccn2)[C@@H]1O)N1CCOCC1", "Percent Effect": -13.39}, {"smiles": "CCC(CCO)NS(=O)(=O)c1ccc(Br)cn1", "note": "(configuration not stated)", "Percent Effect": "-13.92"}, {"smiles": "CCc1ncc2c(n1)CN(Cc1nc(-c3cccs3)no1)CC2", "Percent Effect": 94.19}, {"smiles": "CCn1nc(C)c2ccn(CC(=O)NC(C)C)c(=O)c21", "Percent Effect": 83.24}, {"smiles": "CN(Cc1ccn[nH]1)Cc1c[nH]nc1-c1ccc(F)cc1", "Percent Effect": 4.933}, {"smiles": "Cc1ccc(NC2(C(=O)NCc3c(C)n[nH]c3C)CCCC2)cc1", "Percent Effect": 1.889}, {"smiles": "CC(C)[C@@H]1CN(CCOc2ccc(Cl)cc2)C[C@H]1NS(C)(=O)=O", "Percent Effect": 1.84}, {"smiles": "CC(C)(C(=O)NCc1n[nH]c(=O)[nH]1)c1ccc(F)cc1", "Percent Effect": 1.866}, {"smiles": "COc1cccc(N2CCN(C(=O)C(O)c3ccccc3Cl)CC2=O)c1", "note": "(configuration not stated)", "Percent Effect": 0.2128}, {"smiles": "O=C(NCC1CC1)C1CCC2(CCN(C(=O)c3cccnc3)CC2)O1.O=C(O)C(F)(F)F", "note": "(configuration not stated)", "Percent Effect": 93.2}, {"smiles": "CC(C)c1noc(CN2CCN(C(=O)c3ccncc3F)CC2)n1", "Percent Effect": 113.2}, {"smiles": "COCCCC(=O)N(C)c1ccc(F)c(Cl)c1", "Percent Effect": -0.2217}, {"smiles": "CC(C)(C)C(=O)N1CCC(n2nc(-c3ccco3)ccc2=O)CC1", "Percent Effect": 101.2}, {"smiles": "CC(=O)Nc1nc(C)c(S(=O)(=O)NCCc2cccnc2)s1", "Percent Effect": 82}, {"smiles": "OCC1CCCCN1Cc1nc(Cc2cccc(F)c2)no1", "note": "(configuration not stated)", "Percent Effect": -3.414}, {"smiles": "COc1ccccc1N1CCC(CNS(=O)(=O)c2cccs2)C1", "note": "(configuration not stated)", "Percent Effect": -9.312}, {"smiles": "CC(NCc1cccnc1)c1ccc(OCC(=O)NC2CC2)cc1", "note": "(configuration not stated)", "Percent Effect": -5.583}, {"smiles": "CC(C)NC(=O)N1CCN(CCn2cccn2)c2ncccc2C1.O=C(O)C(F)(F)F", "Percent Effect": 105}, {"smiles": "COc1ccc(-c2cnc(N)nc2C2CCCNC2)cc1.Cl", "note": "(configuration not stated)", "Percent Effect": 80.9}, {"smiles": "COc1cc(CNC(=O)c2c(C)noc2C(C)C)ccn1", "Percent Effect": 8.071}, {"smiles": "c1ccc(-c2nnc(CNCCn3cccn3)o2)cc1", "Percent Effect": -4.985}, {"smiles": "N#Cc1cccc(C(=O)N2CCc3c(COCC4CC4)cncc3C2)c1.O=C(O)C(F)(F)F", "Percent Effect": -0.2698}, {"smiles": "CN(Cc1cnn(C)c1)S(=O)(=O)N1CCCC1c1ccco1", "note": "(configuration not stated)", "Percent Effect": -4.037}, {"smiles": "CN1CCCN(C[C@@H]2CN(C(=O)CCc3cn[nH]c3)C[C@@H]2CO)CC1", "Percent Effect": 1.74}, {"smiles": "NC(=O)c1ccc(CNC2CCCSC2)cc1", "note": "(configuration not stated)", "Percent Effect": -4.812}, {"smiles": "Cn1ccc(C(=O)N2CCCN(CCCc3ccccc3)CC2)cc1=O", "Percent Effect": 5.22}, {"smiles": "Cc1nc2c(c(N3CCCC(OCc4ccccn4)C3)n1)CCNCC2", "note": "(configuration not stated)", "Percent Effect": 98.85}, {"smiles": "CCC(C)(C)NC(=O)Cn1nc(C)nc1-c1cccc(C)c1", "Percent Effect": -9.782}, {"smiles": "COc1ccccc1N1CCN(Cc2nc(C)c(C)o2)CC1", "Percent Effect": -4.949}, {"smiles": "Cc1cn[nH]c1C1CCCN1Cc1ccc(F)c(F)c1", "note": "(configuration not stated)", "Percent Effect": 102.9}, {"smiles": "COc1ccc(Br)cc1Cn1nc(C(N)=O)ccc1=O", "Percent Effect": 5.156}, {"smiles": "CC(C)CN1C(=O)C2(CCN(Cc3ccc(F)cc3)C2)c2ccccc21", "note": "(configuration not stated)", "Percent Effect": 132}, {"smiles": "COc1ccc2c(c1)OCC(CNc1cc(N)nc(SC)n1)C2", "note": "(configuration not stated)", "Percent Effect": 101.5}, {"smiles": "Cc1nc(CN2CCCn3cnc(COCC4CC4)c3C2)cs1.O=C(O)C(F)(F)F", "Percent Effect": -1.787}, {"smiles": "CSc1ccccc1C(=O)N(C)C1CCCN(CCc2ccccc2)C1", "note": "(configuration not stated)", "Percent Effect": -4.554}, {"smiles": "CN(CC1CC1)C(=O)CN(Cc1cccc(O)c1)C1CCC(O)CC1", "note": "(configuration not stated)", "Percent Effect": -10.37}, {"smiles": "CC(C)CCNC(=O)c1cccnc1Oc1cccnc1", "Percent Effect": 3.255}, {"smiles": "Cc1cc(C)nc(N2CCC(c3nnc(CN(C)C)n3C3CC3)CC2)n1", "Percent Effect": -32.06}, {"smiles": "COc1ccc(C2CCCN2C(=O)c2csc(NC(C)=O)n2)cc1", "note": "(configuration not stated)", "Percent Effect": -0.5039}, {"smiles": "CCOCCCC(=O)N(C)C(c1cccc(F)c1)c1ccccn1", "note": "(configuration not stated)", "Percent Effect": 89.97}, {"smiles": "Cc1ncsc1CCN(C)Cc1cc2n(n1)CCN(Cc1ccco1)C2", "Percent Effect": 0.12}]}]}
